The values below come from the supplement of paper PMC10105736.
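Also: HEK293T cells with Epo stimulation, STAT-responsive firefly luciferase reporter, fold induction versus unstimulated cells divided by the larger fold induction of two negative controls lacking either bait or prey.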

The subject of this assay is CG7945. Briefly: MAPPIT interaction score (arbitrary units); higher = stronger binary interaction signal, active = hit call of the paper. To be noted: MAPPIT configuration: N-C; pair source set: Lit-BM-16. As for the experimental part:
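MAPPIT in HEK293T cells: Drosophila bait and prey ORFs (from the FlyBi ORF collection) were co-transfected in quadruplicate, with two wells stimulated by erythropoietin. Interaction-dependent JAK-STAT activation was read out with a STAT-responsive firefly luciferase reporter. Positive calls use the 99th percentile of random reference set (RRS) scores within each batch […]. Batches Dvs01 and Dvs02 used the N-N configuration and Dvs04 the N-C configuration. Pairs come from FlyBi screens, CuraGen, DPiM, Finley Y2H, Lit-BM-16, Lit-BS-16 and RRS.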
For DnaJ-1, the MAPPIT interaction score was 1.15 (inactive).
